Bioassay records as filed in PubChem BioAssay.
GPR151 activ = activators of human GPR151, primary screen, cell-based, PathHunter beta-arrestin, luminescence | 650,000 tested, 1% active | AID 1508602, 2020 | activation, % at 11.2 µM | G-protein coupled receptor 151 (Homo sapiens), Q8TDV0 | PathHunter beta-arrestin GPR151 cells; in the data active means activation above about 4.9%
FBW7 act = FBW7 E3 ligase activators, primary screen, biochemical, AlphaScreen, human | normalized activity (activation), % at 26.1 µM | AID 1259310, 2017 | 650,000 tested, 0.13% active | F-box/WD repeat-containing protein 7 (Homo sapiens), Q969H0 | AlphaScreen FBW7–phospho-cyclin E peptide binding, activator screen; in the data active means normalized activity above about 1.9%;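 further: purified mutant Fbw7 with reduced substrate affinity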
TEAD-YAP inh = TEAD-YAP interaction inhibition, primary screen, TEAD-YAP interaction inhibitor project, luminescence, HEK-TIYL cells. TEAD-Gal4/YAP UAS-luciferase luminescence. 640,000 tested, 1.4% active. inhibition, % at 9.12 µM. AID 1259422, 2018; in the data active means inhibition above about 32%
MITF primary = MITF inhibitors, primary screen, biochemical, AlphaScreen, human; inhibition, % at 2.6 µM; AlphaScreen MITF homodimerization, bead proximity signal; 650,000 tested, 0.91% active; Microphthalmia-associated transcription factor (Homo sapiens), O75030; in the data active means inhibition above about 50%
Target sequence (O75030 whole entry, looked up): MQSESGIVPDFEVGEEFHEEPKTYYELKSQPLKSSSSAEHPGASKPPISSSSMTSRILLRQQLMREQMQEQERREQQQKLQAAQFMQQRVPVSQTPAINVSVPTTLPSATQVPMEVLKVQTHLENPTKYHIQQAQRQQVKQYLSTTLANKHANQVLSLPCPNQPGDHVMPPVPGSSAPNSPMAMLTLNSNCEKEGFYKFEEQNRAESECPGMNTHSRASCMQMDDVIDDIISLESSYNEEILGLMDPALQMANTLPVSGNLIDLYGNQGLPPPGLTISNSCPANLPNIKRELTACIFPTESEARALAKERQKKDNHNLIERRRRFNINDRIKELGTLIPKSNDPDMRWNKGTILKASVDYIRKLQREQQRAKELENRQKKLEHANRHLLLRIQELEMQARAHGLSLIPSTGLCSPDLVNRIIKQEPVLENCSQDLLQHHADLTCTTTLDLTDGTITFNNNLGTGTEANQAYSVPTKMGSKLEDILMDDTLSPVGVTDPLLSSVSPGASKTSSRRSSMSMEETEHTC
GPR151 confirm = GPR151 activators, triplicate retest, confirmation, cell-based, PathHunter beta-arrestin, luminescence; GPR151 PathHunter beta-arrestin cells, 90 min; % of EA-reagent control over plate median; shares compounds with GPR151 activ; 6,700 tested, under 10 active; activation, % at 11.2 µM;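 active means mean percent activation across replicates above the confirmation screen cutoff of 4.91%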
GPR119 counter = GPR119 activators in beta-arrestin cells, counter-screen for GPR151 activator project, cell-based, PathHunter beta-arrestin, luminescence, triplicate. 90 min; 0 = compound-well median, 100 = enzyme-acceptor control. activation, % at 11.2 µM. 6,700 tested, 0.3% active. shares compounds with GPR151 activ;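 active means mean percent activation in the counterscreen above 29.09%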;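 further: counterscreen on off-target GPR119 to flag nonselective hits from the GPR151 activator screen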
Of the large screens only hits and unclear results are named; the others gave an inactive call (follow-up assays come after a bar, where shown); ! = a repeat was not active. In the library only some 3.4% were active in any assay of this set; here they are far more common.

COc1ccc(N2CCN(C(=O)CN3CCN(c4cc(Cl)ccc4C)CC3)CC2)cc1	GPR151 activ 7.2 | GPR151 confirm inactive | GPR119 counter inactive
CCn1cc(C(=O)N2C[C@@H](C(=O)O)[C@H](c3ccc(OC)cc3)C2)c(C)n1	none
CC(NS(=O)(=O)c1cc(Cl)ccc1Cl)C(=O)Nc1cccc([N+](=O)[O-])c1 (centres undefined)	GPR151 activ 7.7 | GPR151 confirm inactive | GPR119 counter inactive
Cc1cc(C)cc(OCC(=O)OCc2c(C)noc2C)c1	none
CC(=O)N1CCOc2cc(S(=O)(=O)N3CCCCCC3)c(C)cc21	none
COc1cccc(NC(=O)CCc2c(C)nc3cc(-c4ccccc4OC)nn3c2C)c1	GPR151 activ 8.2 | GPR151 confirm inactive | GPR119 counter inactive
O=C(CN1C(=O)c2ccccc2C1=O)Nc1ccccc1N1CCOCC1	none
COc1cc(/C=C2\SC(N3CCCC3)=NC2=O)ccc1O	none
O=C(NCCN1CCOCC1)c1nn2c(c1Cl)NC(c1ccco1)CC2C(F)(F)F (centres undefined)	GPR151 activ 5.7 | GPR151 confirm inactive | GPR119 counter inactive
Oc1ccc(C(c2ccc(O)cc2)c2ccc(F)cc2)cc1	GPR151 activ 7.7 | GPR151 confirm inactive | GPR119 counter inactive
CCn1c(C2COc3ccccc3O2)nc2ccc(-c3ccncc3)cc21 (centres undefined)	none
C[C@@H](OCc1ccccc1)[C@@H]1NC(=O)[C@H]2CN(C(=O)c3cc(F)ccc3F)CCN2C1=O	GPR151 activ 8.9 | GPR151 confirm inactive | GPR119 counter inactive
COc1ccccc1N1CCN(C(=O)CN(c2cc(C)cc(C)c2)S(C)(=O)=O)CC1	GPR151 activ 6.4 | GPR151 confirm inactive | GPR119 counter inactive
COc1ccc(CNC(=O)NCC2(c3ccc(F)cc3)CC2)cc1	none
O=C1C(=O)N(Cc2cccc3ccccc23)c2ccc(Br)cc21	none
CCOc1ccc(NC(=O)N2CCC(Cn3cnc4cc(C)c(C)cc43)CC2)cc1	GPR151 activ 5.8 | GPR151 confirm inactive | GPR119 counter inactive
Cc1nnc(SCC(=O)N2CCCC2)s1	none
CCCCSc1ncnc2c1c(-c1ccccc1)cn2-c1ccc(F)cc1	none
COc1ccc(OCCn2c(-c3ccc(Cl)cc3)nc3ccccc3c2=O)cc1	none
Cc1[nH]c2ccccc2c1/C=N/NC(=O)c1ccccc1O	none
COc1ccc(CN2CCCC2)c(OC)c1	none
O=C(N/N=C/c1ccccc1O)/C(=C/c1ccccc1)NC(=O)c1ccccc1	none
CCCC(=O)N(CC)c1ccccc1C	none
CCOC(=O)N1CCN(c2cccc(C)c2C)CC1	none
Cc1cccc(CN2CCC3(CC2)NC(=O)N(Cc2ccc(Cl)cc2)C3=O)c1	none
C=C1C(=O)OC2CC3(C)CCCC(C)C3=CC12 (centres undefined)	GPR151 activ 6.2! | GPR151 confirm inactive | GPR119 counter inactive
CCCCCCOc1ccc(-c2ncc(CCCCC)cn2)cc1	GPR151 activ 5.8 | GPR151 confirm inactive | GPR119 counter inactive
COc1cc(CNCc2cccc(OC)c2OC)cc(OC)c1	none
Cc1ccc(CS(=O)(=O)CC2Nc3ccc(C(=O)N4CCN(c5cccc(C(F)(F)F)c5)CC4)cc3NC2=O)cc1 (centres undefined)	none
CCC1Sc2ccccc2N(CC(=O)NCCc2ccc(OC)c(OC)c2)C1=O (centres undefined)	none
COc1cc(/C=C2/N=C(c3ccccc3)NC2=O)cc(OC)c1OC	GPR151 activ 5.4 | GPR151 confirm inactive | GPR119 counter inactive
COc1ccccc1OCC(=O)N/N=C/c1ccccc1	none
COCCNC(=O)c1ccc2c(c1)CC(c1nc3ccc(-c4ccnc(N)n4)cc3[nH]1)CO2 (centres undefined)	none
N#Cc1ccc(C(=O)Nc2ccc(Br)cc2)c(F)c1	none
C=CCNC(=O)CCN1C(=O)c2ccccc2C1=O	GPR151 activ 5.6 | GPR151 confirm inactive | GPR119 counter inactive
CNC(=O)c1ccccc1Nc1cc(Nc2ccc(F)cc2OC)ncc1C(F)(F)F	none
COc1ccc(/C=C2\C=C(c3ccccc3)N(c3ccccc3Br)C2=O)cc1	none
CCCN(CCC)CCCNC(=O)C(=O)Nc1ccc(I)cc1	GPR151 activ 11 | GPR151 confirm inactive | GPR119 counter inactive
O=C1c2ccccc2C(=O)N1CCOc1ccc(Br)cn1	GPR151 activ 6.0 | GPR151 confirm inactive | GPR119 counter inactive
Cn1c(=NC(=O)c2cccs2)sc2cc3c(cc21)OCCO3	none
CCCCOc1ccccc1NC(=O)/C=C/c1ccc(-c2ccccc2)cc1	GPR151 activ 5.3 | GPR151 confirm inactive | GPR119 counter inactive
O=C(COc1ccc(F)cc1)Nc1cccnc1Cl	none
CC1(C)CC(=O)C2=C(C1)NC1=C(C(=O)c3ccccc31)C2c1cccc(OC(=O)c2ccccc2F)c1 (centres undefined)	none
Cc1cc2c(cc1S(=O)(=O)Nc1ncccc1C)OCCN2C	GPR151 activ 6.3 | GPR151 confirm inactive | GPR119 counter inactive
CC1(C)Oc2ccc(C(=O)N3CCCC3)cc2N(CC(=O)NCc2ccccc2)C1=O	GPR151 activ 6.1 | GPR151 confirm inactive | GPR119 counter inactive
O=S(=O)(Cc1ccc(Cl)cc1)NCc1ccco1	none
Cc1cc(Br)ccc1N1C(=O)/C(=C/c2ccc(Br)cc2)C=C1c1ccccc1	none
CCOC(=O)c1ccc(-n2c(N)c(C(=O)NC(C)c3ccccc3)sc2=S)cc1 (centres undefined)	none
CN(Cc1ccccc1)C(=O)C1CCN(S(=O)(=O)c2ccc3c(c2)OCC(=O)N3)CC1	GPR151 activ 6.7 | GPR151 confirm inactive | GPR119 counter inactive
Cc1ccccc1Nc1c(C)c(C)nc2ncnn12	none
CC(C)N(CCNc1ncnc2nc(Nc3nccc4ccccc34)[nH]c12)C(C)C	GPR151 activ 6.1 | GPR151 confirm inactive | GPR119 counter inactive
O=C(c1cccc(Cl)c1)N1CCN(C2CCN(Cc3ccccc3)CC2)CC1	none
CS(=O)(=O)Nc1ccc(-c2ccnc(Nc3cccc(S(N)(=O)=O)c3)n2)cc1	none
